# Screens deposited in PubChem by Broad Institute.
# In the library only some 4.1% were active in any assay of this set; here they are far more common.
# HIV Env fusion – inhibitors of HIV Env-mediated cell fusion; HeLa-JRFL Env/CEM21 cell fusion, luciferase; inhibition, % at 12.3 µM; 360,000 compounds, 1.1% hits; AID 651610;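 active means mean replicate inhibition score of at least 50 and every replicate individually at or above 50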;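 further: 0% = plate neutral controls and 100% = maraviroc near 300 nM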
# NSD2 inh – blocks human histone methyltransferase NSD2. O96028. 310,000 compounds, 0.54% hits. NSD2 peptide methylation, AlphaScreen, 120 min. AID 743445. inhibition, % at 12.5 µM; in the data active means inhibition above about 50%
# ALR inh – blocks human ALR sulfhydryl oxidase activity; inhibition, % (concentration not given with the values); purified ALR, DTT oxidation, H2O2 HRP-luminol luminescence; P55789; 290,000 compounds, 3.8% hits;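 active means mean replicate inhibition above about 79%, with every replicate also reaching it, limit read from the data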
# Target sequence (P55789 whole entry, looked up): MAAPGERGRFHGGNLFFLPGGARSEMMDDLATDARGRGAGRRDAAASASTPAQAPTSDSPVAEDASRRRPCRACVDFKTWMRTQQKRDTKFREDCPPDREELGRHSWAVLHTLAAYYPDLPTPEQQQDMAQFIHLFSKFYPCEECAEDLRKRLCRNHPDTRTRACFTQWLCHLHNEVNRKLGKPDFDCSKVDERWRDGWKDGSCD
# CFTR F508del cor – correctors of CFTR F508del function in bronchial epithelial cells. 350,000 compounds, 0.36% hits. CFBE cells, YFP halide quenching; stimulated with forskolin plus potentiator P3; % fluorescence drop versus neutral controls. activity (quench increase), % at 7.58 µM;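 active means mean added fluorescence quench of at least 8% versus neutral control, with both replicates also reaching 8%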;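 further: cells transiently co-express mutant CFTR-F508del with the halide-sensitive YFP; corrector assay measuring rescue of mutant channel to the surface after 24 h compound exposure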
# PglD inh – inhibitors of Campylobacter jejuni PglD acetyltransferase | AID 602405 | inhibition, % at 12.5 µM | purified PglD enzyme, DTNB colorimetric CoA detection | 360,000 compounds, 0.098% hits; in the data active means inhibition above about 16%, passing the limit was not always enough
# Casp6 inh – caspase-6 (human) enzyme inhibition. P55212. purified caspase-6, Z-VEID-R110 cleavage fluorescence. inhibition, % at 12.5 µM. 350,000 compounds, 0.53% hits;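 active means mean inhibition across replicates at least about 35%, with every replicate also reaching that limit, limit read from the data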;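 further: 0% = median of neutral control wells and 100% = no fluorescence left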
# Target sequence (P55212 24-179 limits assumed): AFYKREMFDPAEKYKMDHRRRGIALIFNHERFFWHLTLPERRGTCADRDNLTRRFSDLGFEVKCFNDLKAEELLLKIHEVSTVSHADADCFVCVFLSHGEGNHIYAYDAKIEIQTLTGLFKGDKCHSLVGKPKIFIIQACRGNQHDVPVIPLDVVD
# Target sequence (P55212 194-293 limits assumed): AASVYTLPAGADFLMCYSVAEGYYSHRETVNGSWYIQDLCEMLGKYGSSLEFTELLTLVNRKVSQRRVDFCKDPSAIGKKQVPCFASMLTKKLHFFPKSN
# The depositor's hits bear a star; ? = inconclusive; . = not tested or not shown; [ ] = another dose, or the depositor's remark.
SMILES,HIV Env fusion,NSD2 inh,ALR inh,CFTR F508del cor,PglD inh,Casp6 inh
Cc1cc(NC(=O)CSc2nc3[nH]c(=O)cc(O)c3s2)ccc1Br,18.1,1.0,.,-1.2,0.5,1.5
O=C(NCc1ccccc1)C1CCCC1,.,-1.1,-13.3,.,.,.
COc1cc(O)sc1C=Nc1ccc(Cl)cc1,-120.2,-5.0,95.4*,.,-4.4,3.1
S=c1[nH]c2ccccc2n2c(=S)[nH]nc12,1.6,-2.6,98.7*,1.9,-6.1,1.0
COc1cc(/C=N/Nc2nc3ccccc3[nH]2)cc(Br)c1OCC(=O)N(C)C,14.8,-4.0,98.9*,3.4,0.8,12.4
Nc1c(C(=O)N2CCCCC2)sc(=S)n1-c1ccccc1,1.1,2.2,98.9*,.,-1.6,.
CN(C)C(=O)C[C@H]1C=C[C@H](NC(=O)C2CC2)[C@@H](CO)O1,17.2[16.7 µM],.,.,0.4,-1.0,0.0
CCC(C)(C)c1ccc(Oc2ccc(N)cc2)cc1,60.5*,20.6,.,-5.2,-3.4,-2.8
COC(=O)Cn1c2c(c3cc(C)ccc31)CCCC2,7.1,-5.4,-8.9,.,0.0,.
O=C(CN1CCOCC1)N1c2ccccc2Sc2ccccc21,-8.6,-1.0,4.1,4.1,-1.1,0.8
CCn1c(C)nnc1SCC(=O)Nc1cccc(C(F)(F)F)c1,3.8,2.2,-4.0,2.4,-5.8,-2.9
Cc1ccn2cc(-c3ccc(Br)cc3)nc2c1,-75.0,-10.1,.,-1.3,-1.6,-0.8
Cc1ccc(S(=O)(=O)N(C)C[C@@H]2OCc3ccccc3-c3c(n(C)c4ccccc34)C(=O)N([C@H](C)CO)C[C@@H]2C)cc1,95.0*,.,.,2.3,.,-3.2
COc1ccc(S(=O)(=O)Nc2ccc3c(c2)C(=O)N([C@H](C)CO)C[C@H](C)[C@@H](CN(C)C(=O)CCC(F)(F)F)OCCCC[C@H](C)O3)cc1,-35.1[16.7 µM],.,.,-0.5,-2.3,0.7
COc1cc(CNCCc2c[nH]c3ccccc23)ccc1OCc1ccc(F)cc1,.,17.5,.,.,-2.1,.
Cc1ccccc1CN(C)Cc1cc(=O)oc2c(C)c(C)ccc12,28.9,-2.2,-2.3,-1.3,-1.5,-1.6
COC(=O)C1=C(C(=O)OC)[C@]2([C@H]3CC=CCN[C@@H](Cc4ccccc4)C(=O)N3Cc3ccccc3)C=C[C@H]1O2,58.2*,.,.,6.0,1.6,-9.1
O=C(CCN1CCCCC1)NCC[C@@H]1CC[C@@H](NC(=O)C2CCCC2)[C@H](CO)O1,-1.0[16.7 µM],.,.,-1.4,1.8,-0.1
CC(C)c1ccc(OCCCN2CCC(C(O)(c3ccccc3)c3ccccc3)CC2)cc1,78.8*,.,.,0.2,.,-0.5
O=S(=O)(c1ccc(Cl)cc1)N1CCN=C1SCc1cccc(Cl)c1,15.5,-1.6,.,.,.,-0.7
Cc1ccc(-c2cc(-c3ccccc3)nc(N/N=C/c3cccnc3)n2)cc1,-152.0,-0.9,0.0,.,2.1,.
C[C@@H]1CN([C@@H](C)CO)S(=O)(=O)c2ccc(C3=CCCCC3)cc2O[C@H]1CN(C)Cc1cccnc1,?,.,.,2.1,-6.3,0.0
O=C(C[C@@H]1C[C@H]2c3cc(NC(=O)C4CCOCC4)ccc3O[C@H]2[C@@H](CO)O1)NCc1ccccc1,90.2*[16.7 µM],.,.,1.0,-3.1,-1.1
COc1ccc(-n2cnc3cc(NCc4cccs4)ccc32)cc1,.,33.4,95.4*,.,-2.1,.
CCc1ccc(-c2nc(CS(=O)CC(=O)NCCCN3CCC(C)CC3)c(C)o2)cc1 (stereo unspecified),15.3,2.3,98.2*,-1.2,-3.1,-10.3
SMILES,HIV Env fusion,NSD2 inh,ALR inh,CFTR F508del cor,PglD inh,Casp6 inh
O=C(CSc1nnc(COc2ccc(Cl)cc2)o1)N(c1ccccc1)C1CCS(=O)(=O)C1 (stereo unspecified),65.4*,-1.1,.,1.5,0.3,0.6
CN(C)CCCNS(=O)(=O)c1ccc(N2CCC(c3ccc(Cl)cc3)=N2)cc1,-127.0,.,90.8*,.,.,.
Cc1ccc(-n2c(-c3ccco3)n[nH]c2=S)cc1,-10.4,7.3,87.7*,-5.0,.,-1.1
C[C@H](CO)N1C[C@H](C)[C@H](CN(C)S(C)(=O)=O)Oc2c(NC(=O)c3cnccn3)cccc2C1=O,.,.,.,0.1,-0.4,-3.1
Cc1ccc(-c2csc(N)n2)s1,-21.8,.,98.5*,.,1.0,.
CCn1c(N)c(C(N)=O)sc1=S,.,5.1,97.6*,.,-3.7,.
O=C1NC2c3c(Cl)sc(Cl)c3C(=O)C2O1 (stereo unspecified),34.0,44.0,.,-7.0,.,69.3*
O=C(NCC[C@H]1CC[C@@H](NS(=O)(=O)c2ccccc2)[C@H](CO)O1)c1ccccc1F,9.4[16.7 µM],.,.,1.1,1.3,-1.7
C/C(=N/Nc1ccnc2cc(Cl)ccc12)c1ccc(N)cc1,-143.2,.,98.4*,2.0,2.9,-4.5
COc1ccc(NC(=O)N(C)C[C@H]2Oc3ccc(NS(=O)(=O)c4c(C)noc4C)cc3C(=O)N([C@@H](C)CO)C[C@@H]2C)cc1,.,.,.,0.3,-0.3,-1.5
Oc1cc2ccccc2cc1-c1n[nH]c(=S)o1,-35.6,.,96.9*,.,-2.7,.
Cc1ccc(-c2noc(CCCC(=O)Nc3cccnc3)n2)cc1,63.5*,.,-1.6,.,.,.
Oc1c(Br)cc(/C=N/NC(=S)NCc2ccco2)cc1Br,1.7,6.7,89.5*,0.1,.,19.6
CC(=O)N(C[C@@H]1[C@@H](c2ccc(C3=CCCC3)cc2)[C@@H](CO)N1CC1CC1)C(C)C,.,.,.,3.8,.,-0.3
COc1cccc(N2CCN(C(=S)Nc3cc(C)cc(C)c3)CC2)c1,-11.9,4.3,6.5,.,.,-7.4
CCOC(=O)C1=C(C)NC(C)=C(C(=O)OCC)C1C(=O)OCC(=O)NC(C)c1ccccc1 (stereo unspecified),7.4,-6.8,.,-3.3,2.1,46.4*
CCOC(=O)CSC1=C(C#N)C(=O)NC(c2ccc(OC)cc2)S1 (stereo unspecified),-5.3,11.2,98.2*,.,1.6,.
C[C@@H]1CN([C@H](C)CO)S(=O)(=O)c2ccc(C3=CCCC3)cc2O[C@H]1CN(C)S(C)(=O)=O,9.7[16.7 µM],.,.,-2.4,.,.
C[C@H](CO)N1C[C@H](C)[C@H](CN(C)Cc2ccccc2)Oc2c(NS(=O)(=O)c3ccc(Cl)cc3)cccc2C1=O,-12.9[16.7 µM],.,.,-0.1,5.8,1.5
COc1cc(CC2COC(c3ccc(O)c(OC)c3)C2COC(C)=O)ccc1O (stereo unspecified),.,.,82.1*,-2.3,-0.8,57.6*
